# TDP1 inh = qHTS Assay for Inhibitors of Tyrosyl-DNA Phosphodiesterase (TDP1) | recombinant TDP1, AlphaScreen DNA substrate cleavage | Potency, µM (highest dose often 130 µM), inactives show at the highest dose activity change, negative = inhibition, usual class: inhibitors | 0.28% of 350,000 active; note: potency is the fitted concentration of half-maximal effect; % is set by controls: 0 for no effect and ±100 for the full control effect; nearly all actives have a fitted effect of over 40% in size
# Target sequence (Q9NUW8 whole entry, looked up): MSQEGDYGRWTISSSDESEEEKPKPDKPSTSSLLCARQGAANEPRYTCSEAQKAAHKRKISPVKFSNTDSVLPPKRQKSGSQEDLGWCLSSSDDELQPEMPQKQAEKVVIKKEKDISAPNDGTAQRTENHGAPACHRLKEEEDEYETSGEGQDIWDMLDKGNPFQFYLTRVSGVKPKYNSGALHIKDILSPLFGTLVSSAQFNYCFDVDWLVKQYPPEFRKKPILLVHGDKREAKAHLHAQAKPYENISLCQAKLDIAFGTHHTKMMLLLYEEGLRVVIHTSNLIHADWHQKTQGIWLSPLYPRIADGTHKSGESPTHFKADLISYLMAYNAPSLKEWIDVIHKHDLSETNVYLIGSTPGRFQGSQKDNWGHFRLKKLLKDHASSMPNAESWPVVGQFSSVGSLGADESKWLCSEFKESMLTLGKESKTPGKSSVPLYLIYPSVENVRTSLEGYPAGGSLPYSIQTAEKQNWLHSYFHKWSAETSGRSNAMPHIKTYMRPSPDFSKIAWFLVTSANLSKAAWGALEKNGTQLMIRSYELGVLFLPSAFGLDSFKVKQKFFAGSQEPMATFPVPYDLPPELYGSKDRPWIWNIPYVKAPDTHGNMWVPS
#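 E. coli-derived human Tdp1, 1 nM final. Cpd preinc 15 min RT; substrate 15 nM final, 5 min RT; AS bead mix 10 ug/ml final, 10 min RT. Signal loss = tyrosine-FITC cleavage. No-enzyme wells = max signal.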
# uPA generation = qHTS for Inhibitors of Cell Surface uPA Generation; cell surface uPA generation assay, qHTS; Potency, µM (series often up to 38.3 µM), without a hit: top-dose activity change, negative = inhibition, hits mostly inhibitors; 0.31% of 330,000 active; AID 540303, 2011; active = well fitted inhibition curve with a large enough effect; inconclusive = small, poorly fitted or top-dose-only effect; inactive = no such curve, though single readings can be large or run the other way; tested in mouse RAW 264.7 cells; note: potency is the fitted concentration of half-maximal effect; % is set by controls: 0 for no effect and ±100 for the full control effect; nearly all actives have a fitted effect of over 55% in size
# miR-21 reporter = qHTS Assay for Modulators of miRNAs and/orActivators of miR-21; HeLa miR-21 FLuc reporter, luciferase, 48 h; Potency, µM (titrated, usually from 38.3 µM), for the others: at the top dose activity change, positive = activation, actives largely listed as activators; 340,000 tested, under 10 active; AID 2288, 2010;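 note: % of control where 0% means no effect; miR-21 action dims this reporter so a rising signal means less miR-21 action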
#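 Luminescence from a firefly luciferase reporter carrying a miR-21 binding site downstream, stably expressed under a CMV promoter in HeLa cells that make miR-21 endogenously, reports miRNA modulation after 48 h compound exposure up to approximately 40uM final.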
# DT40 TDP1 CPT = qHTS for Inhibitors of human tyrosyl-DNA phosphodiesterase 1 (TDP1): qHTS in cells in presence of CPT; chicken DT40 Tdp1-/-;hTDP1 cells + 20 nM CPT, ATP luminescence, 48 h; Potency, µM (doses to about 46.2 µM), without a hit: at the highest dose activity change, negative = growth inhibition, hits mostly inhibitors; 12% of 420,000 active; AID 686979, 2013; note: potency is the fitted concentration of half-maximal effect; % is set by controls: 0 for no effect and ±100 for the full control effect; nearly all actives have a fitted effect of over 55% in size
#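 Cell growth measured by CellTiter-Glo luminescence after a minimum 48 h, 37 C compound exposure with 20 nM CPT in Tdp1-knockout DT40 cells stably expressing hTDP1, seeded 400/well; qHTS titration format.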
# TDP1 cell noCPT = qHTS for Inhibitors of human tyrosyl-DNA phosphodiesterase 1 (TDP1): qHTS in cells in absence of CPT; DT40 Tdp1-/- hTDP1 cells, no CPT, ATP luminescence, 48 h; Potency, µM (highest dose often 46.2 µM), for inactives: at the top dose activity change, negative = growth inhibition, most hits filed as inhibitors; 15% of 420,000 active; note: potency is the fitted concentration of half-maximal effect; % is set by controls: 0 for no effect and ±100 for the full control effect; nearly all actives have a fitted effect of over 55% in size
#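 Chicken DT40 Tdp1-/- cells stably complemented with human TDP1 were seeded at 400 cells/well with DMSO in place of 20 nM camptothecin. After compound pinning, cells grew at least 48 hr at 37 °C; viability read by CellTiter-Glo luminescence.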
# The depositor's hits bear a star; ? = inconclusive; . = not tested or not shown; [ ] = dose if it differs, or a comment. An excerpt weighted towards active compounds, which were near 16% of everything screened. Unless noted, calls come from the whole dose curve; as a rule, active = well fitted curve in the direction sought with a large enough effect; inconclusive = small, poorly fitted or top-dose-only effect, or another doubt; inactive = no such curve, though single readings can be large; an effect the other way counts as inactive or inconclusive.
SMILES,TDP1 inh,uPA generation,miR-21 reporter,DT40 TDP1 CPT,TDP1 cell noCPT
O=C(c1ccco1)N1CCN(CCCCOc2cccc3ccccc23)CC1,7.6%,2.6%,-11.0%,18.4µM*,?
CCN=C1S/C(=C\c2ccc(O)c(OCC)c2)C(=O)N1CC,-10.3%,-5.8%,-17.5%,25.9µM*,20.6µM*
FC(F)(F)c1cc(-c2cccs2)nc(-n2cc(Cl)cn2)n1,4.6%,-2.5%,-1.5%,-16.3%,-23.7%
Fc1ccccc1COc1ccc(Br)cc1CNCC1CCCO1 (stereo not given),0.0%,-8.2%,0.1%,?,14.6µM*
CCOC(=O)COc1ccccc1C(=O)c1cnn(-c2ccccc2)c1,.,-18.1%,-50.0%,-12.6%,?
CC(=O)Nc1cc(O)cc(O)c1,-2.9%,8.4%,0.7%,1.4%,-5.8%
COc1ccccc1NC(=O)CN1C(=O)C2(SCC(=O)N2c2ccc(F)c(F)c2)c2ccccc21 (stereo not given),5.3%,.,5.9%,?,?
CN(C)CCC1(C2=CCCC2)CC/C(=C/c2ccc(Cl)cc2)C1=O (stereo not given),.,-6.9%,.,7.31µM*,8.2µM*
Cc1ccc(-n2ncc3c2CCCC3NC(=O)c2csnn2)cc1C (stereo not given),6.0%,5.9%,-5.4%,?,?
Cc1nnc(N2C(=O)C(O)=C(C(=O)c3ccco3)C2c2ccc(C(C)C)cc2)s1 (stereo not given),5.1%,-2.5%,-43.8%,-5.7%,-1.3%
COc1cc(CNc2ccc(O)cc2)cc(Br)c1OCc1ccccc1F,-1.8%,-3.0%,-9.9%,16.4µM*,?
CCc1nc2c(OCCOc3ccc(F)cc3)cccn2c1N(C)C(=O)CC(C)C,.,.,.,16.4µM*,10.3µM*
CCC(=O)N1N=C(c2ccccc2)CC1c1ccccc1 (stereo not given),1.8%,1.9%,-14.9%,-1.7%,-17.4%
Nc1cc(N)c(OCC(F)(F)F)cc1OCC(F)(F)F,3.8%,3.8%,1.8%,2.59µM*,9.2µM*
COc1ccc(OC)c2[nH]c(=O)c(CCNC(C)=O)cc12,2.1%,6.7%,-4.5%,-3.7%,-3.5%
Cc1cccc2c1NC(=O)C2=Nc1ccc(Cl)cc1,.,-4.2%,-4.6%,-24.5%,-13.3%
COC(=O)c1ccccc1NC(=O)CCS(=O)(=O)c1nc(-c2ccc3c(c2)OCO3)cc(C(F)(F)F)n1,2.9%,.,?,2.91µM*,3.26µM*
COc1ccccc1C1CC(c2ccc(Cl)cc2)Nc2nc(N)nn21 (stereo not given),5.9%,.,-1.6%,10.3µM*,16.4µM*
Cc1ccc(-c2noc(CCCC(=O)N3CCOCC3)n2)cc1,0.0%,-2.3%,2.5%,-21.6%,-29.2%
Cc1cc(-c2ccc(S(=O)(=O)Nc3cc(Cl)ccc3C)s2)on1,0.0%,.,22.1%,4.61µM*,2.91µM*
COc1ccccc1NS(=O)(=O)c1cccc(NC(=O)c2cncc(Br)c2)c1,-0.1%,1.5%,.,?,18.4µM*
COc1cc(/C=C/C(=O)OCC(=O)N2CCC(Cc3ccccc3)CC2)ccc1O,2.8%,-11.7%,-0.4%,?,14.6µM*
COC(=O)C(C(C)=O)C1=C/C(=N\S(=O)(=O)c2ccc(C)cc2)c2ccccc2C1=O (stereo not given),1.0%,.,9.4%,3.55µM*,10µM*
COc1cccc(CCC(=O)N(C)C2CCCN(Cc3ccccc3F)C2)c1 (stereo not given),.,5.3%,-2.8%,-16.5%,?
CCCN1C(=O)C(Cc2nc3ccccc3c(=O)n2CC)c2ccccc21 (stereo not given),-4.7%,.,-1.2%,?,5.17µM*
N#Cc1ccc(/C=C/C(=O)c2ccco2)cc1,-2.6%,-4.6%,-0.3%,9.2µM*,10.3µM*
Cc1ccc(C)c(C(=O)Nc2cc(C)nn2-c2nc(C)cc(C)n2)c1,5.9%,.,-4.8%,3.26µM*,5.17µM*
COc1ccc(C(=O)Cn2cc([N+](=O)[O-])nc2C)cc1,.,1.7%,-0.6%,-15.3%,10.6%
CC(=O)N1CCN(C(=O)c2[nH]c(C(F)(F)F)nc2-c2ccccc2)CC1,.,.,.,-4.3%,-12.8%

# Bioassay records as filed in PubChem.
